The structures appear in SMILES notation. The source made the active and inactive calls.

Test [1] is described as follows: binders of probe aFSTL3 on microarray, primary screen, stem cell growth factor project, biochemical, small-molecule microarray, fluorescence 635/667 (AID 1064).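 Note: measures binding of the biotinylated anti-FSTL3 antibody to printed compounds.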 The conditions noted are these: higher = more signal.
A short description of test [2]: binders from COS7 lysate, DM2A8 probe, primary screen, torsin A project, cell lysate, small-molecule microarray, fluorescence 635/667 (AID 1065). The conditions noted are these: higher = more signal, COS7 lysate expressing mutant human TOR1A.
Test [3] in a line: binders of probe aFGF2 on microarray, primary screen, stem cell growth factor project, biochemical, small-molecule microarray, fluorescence 635/667 (AID 1067).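 Note: measures binding of biotinylated aFGF2 protein to printed compounds on slides; z-score merges feature fluorescence and signal-to-noise across triplicate slides.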 The settings on record: higher = more signal.
Test [4] is described as follows: binders of probe aFGF10 on microarray, primary screen, stem cell growth factor project, biochemical, small-molecule microarray, fluorescence 635/667 (AID 1071).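 Note: score merges 667 nm spot intensity and signal to noise from triplicate slides.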 The settings on record: higher = more signal.
The target of test [5] is Neurogenic locus notch homolog protein 2 (Homo sapiens) (UniProt Q04721). Briefly: Notch2 binders on small-molecule microarrays, primary screen, biochemical, small-molecule microarray, 635 nm fluorescence, stem cell growth factors (AID 1073). The settings on record: Notch2 binding, higher = more signal.
Sequence of Neurogenic locus notch homolog protein 2 (Homo sapiens) (Q04721 whole entry, looked up, canonical isoform): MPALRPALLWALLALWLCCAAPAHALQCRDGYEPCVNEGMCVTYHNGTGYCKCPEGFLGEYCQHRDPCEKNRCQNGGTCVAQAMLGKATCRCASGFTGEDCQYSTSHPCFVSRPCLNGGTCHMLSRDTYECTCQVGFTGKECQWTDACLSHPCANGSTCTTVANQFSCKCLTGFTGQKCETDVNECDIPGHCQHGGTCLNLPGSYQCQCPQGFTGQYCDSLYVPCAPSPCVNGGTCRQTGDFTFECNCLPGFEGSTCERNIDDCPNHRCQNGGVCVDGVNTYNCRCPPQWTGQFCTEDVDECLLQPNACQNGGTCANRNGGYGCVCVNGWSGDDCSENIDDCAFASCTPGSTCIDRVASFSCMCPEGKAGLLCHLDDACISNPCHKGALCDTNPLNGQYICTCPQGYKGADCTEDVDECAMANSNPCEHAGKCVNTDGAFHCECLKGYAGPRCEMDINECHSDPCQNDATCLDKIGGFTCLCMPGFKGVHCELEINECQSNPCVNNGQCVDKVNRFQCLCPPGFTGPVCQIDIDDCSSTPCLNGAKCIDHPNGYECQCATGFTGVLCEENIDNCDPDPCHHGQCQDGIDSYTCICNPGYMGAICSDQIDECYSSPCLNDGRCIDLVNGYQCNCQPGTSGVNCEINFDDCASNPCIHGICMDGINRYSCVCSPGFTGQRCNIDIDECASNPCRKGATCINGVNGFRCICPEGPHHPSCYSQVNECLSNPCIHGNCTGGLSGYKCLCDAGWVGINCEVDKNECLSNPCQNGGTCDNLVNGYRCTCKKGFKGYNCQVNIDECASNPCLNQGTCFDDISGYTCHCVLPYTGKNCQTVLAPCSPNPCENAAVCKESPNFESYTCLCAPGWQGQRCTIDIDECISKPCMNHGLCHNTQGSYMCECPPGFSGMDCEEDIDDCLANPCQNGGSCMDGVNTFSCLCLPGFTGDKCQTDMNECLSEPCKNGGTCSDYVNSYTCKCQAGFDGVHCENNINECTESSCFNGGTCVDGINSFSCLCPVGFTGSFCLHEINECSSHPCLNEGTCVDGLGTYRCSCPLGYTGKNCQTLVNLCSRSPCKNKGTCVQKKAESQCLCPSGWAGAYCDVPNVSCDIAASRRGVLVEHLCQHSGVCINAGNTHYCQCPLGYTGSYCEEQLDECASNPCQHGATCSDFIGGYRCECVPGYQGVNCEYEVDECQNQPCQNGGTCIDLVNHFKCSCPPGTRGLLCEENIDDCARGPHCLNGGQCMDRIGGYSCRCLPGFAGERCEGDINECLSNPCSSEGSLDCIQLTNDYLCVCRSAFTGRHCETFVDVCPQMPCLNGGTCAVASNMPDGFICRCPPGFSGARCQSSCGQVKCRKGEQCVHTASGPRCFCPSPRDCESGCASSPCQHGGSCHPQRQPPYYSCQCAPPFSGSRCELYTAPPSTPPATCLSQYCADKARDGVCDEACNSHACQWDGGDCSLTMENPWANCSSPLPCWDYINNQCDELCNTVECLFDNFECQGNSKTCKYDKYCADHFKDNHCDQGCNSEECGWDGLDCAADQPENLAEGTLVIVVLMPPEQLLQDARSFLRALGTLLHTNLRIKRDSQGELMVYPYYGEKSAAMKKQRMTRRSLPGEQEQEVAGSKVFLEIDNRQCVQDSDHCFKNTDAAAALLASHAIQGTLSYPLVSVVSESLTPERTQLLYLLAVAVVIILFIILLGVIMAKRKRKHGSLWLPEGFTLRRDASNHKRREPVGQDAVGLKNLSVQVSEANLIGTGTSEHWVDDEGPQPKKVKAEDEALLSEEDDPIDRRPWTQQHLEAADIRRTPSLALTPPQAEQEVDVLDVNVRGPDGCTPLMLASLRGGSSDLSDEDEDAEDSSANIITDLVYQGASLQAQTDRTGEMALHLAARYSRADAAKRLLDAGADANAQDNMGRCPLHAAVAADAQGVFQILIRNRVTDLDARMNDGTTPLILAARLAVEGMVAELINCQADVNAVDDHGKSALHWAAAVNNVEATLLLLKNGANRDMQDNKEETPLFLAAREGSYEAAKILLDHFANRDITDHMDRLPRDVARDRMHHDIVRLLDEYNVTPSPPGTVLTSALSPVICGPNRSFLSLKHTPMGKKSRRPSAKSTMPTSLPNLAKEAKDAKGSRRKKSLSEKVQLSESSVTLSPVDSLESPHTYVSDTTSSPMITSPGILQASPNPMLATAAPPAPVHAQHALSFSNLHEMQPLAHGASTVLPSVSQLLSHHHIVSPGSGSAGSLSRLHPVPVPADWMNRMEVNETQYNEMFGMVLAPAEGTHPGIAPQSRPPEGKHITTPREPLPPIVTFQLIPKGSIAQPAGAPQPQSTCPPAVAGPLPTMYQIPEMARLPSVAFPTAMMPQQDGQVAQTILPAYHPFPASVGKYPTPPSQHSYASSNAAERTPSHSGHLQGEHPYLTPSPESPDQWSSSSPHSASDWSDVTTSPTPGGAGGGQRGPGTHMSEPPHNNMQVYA
For test [6], the target named is Pro-neuregulin-1, membrane-bound isoform (Homo sapiens) (UniProt Q02297). Nature of the test: NRG1 binders on small-molecule microarrays, primary screen, psychiatric disease protein project, biochemical, small-molecule microarray, fluorescence 635/667 (AID 1075).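 Note: score combines 667 nm spot fluorescence with signal to noise.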 The conditions noted are these: NRG1 binding, 635 nm fluorescence, higher = more signal.
Sequence of Pro-neuregulin-1, membrane-bound isoform (Homo sapiens) (Q02297 whole entry, looked up, the tested form may be a part, canonical isoform): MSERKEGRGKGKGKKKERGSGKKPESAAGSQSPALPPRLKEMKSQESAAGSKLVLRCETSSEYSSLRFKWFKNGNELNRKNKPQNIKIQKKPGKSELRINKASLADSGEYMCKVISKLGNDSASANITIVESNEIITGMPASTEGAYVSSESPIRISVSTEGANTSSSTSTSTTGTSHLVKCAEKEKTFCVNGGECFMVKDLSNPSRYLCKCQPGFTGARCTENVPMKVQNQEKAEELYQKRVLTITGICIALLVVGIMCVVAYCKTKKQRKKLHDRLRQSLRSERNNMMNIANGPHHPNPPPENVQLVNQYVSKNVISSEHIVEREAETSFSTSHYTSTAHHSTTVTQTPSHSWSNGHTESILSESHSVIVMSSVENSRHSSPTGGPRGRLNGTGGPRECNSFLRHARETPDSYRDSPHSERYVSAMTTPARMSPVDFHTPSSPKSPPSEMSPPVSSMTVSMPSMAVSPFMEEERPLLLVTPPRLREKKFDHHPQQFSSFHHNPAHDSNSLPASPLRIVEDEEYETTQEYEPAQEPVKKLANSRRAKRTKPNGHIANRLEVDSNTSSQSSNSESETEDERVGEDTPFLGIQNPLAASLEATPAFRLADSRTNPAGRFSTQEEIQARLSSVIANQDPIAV
The test system of test [7] is Neuregulin-1 EGF-like domain. Briefly: binders of neuregulin-1 EGF-like domain, primary screen, biochemical, small-molecule microarray, 635 nm fluorescence (AID 1081).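 Note: binding of the protein to compounds printed on small-molecule microarray slides.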 The conditions noted are these: small-molecule microarray binding, higher = more signal.
Test [8] in a line: FRG1 promoter luciferase signal modulators, primary screen, FRG1 inhibition for FSHD, cell-based, C2C12 myotubes, firefly/Renilla luciferase, luminescence (AID 1084). The conditions noted are these: higher = more signal, called active from +8 up or from −8 down.
Test [9] is described as follows: binders of probe aFST on microarray, primary screen, stem cell growth factor project, biochemical, small-molecule microarray, fluorescence 635/667 (AID 1086).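 Note: score merges 667 nm fluorescence with signal-to-noise of each printed compound spot.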 The settings on record: higher = more signal.
Test [10] can be described thus: binders of probe aHhip on microarray, primary screen, stem cell growth factor project, biochemical, small-molecule microarray, fluorescence 635/667 (AID 1087).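 Note: score merges spot fluorescence at 667nm with spot signal to noise ratio.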 The conditions noted are these: higher = more signal.

With `CC(C)c1ccc(NN2C(C(O)c3c(F)cccc3Cl)C=CC3C(=O)N(c4ccccc4)C(=O)C32)cc1` (stereo not given), the composite z-score came to 1.07 in test [1]; 0.177 in [2]; 0.0923 in test [3]; 0.653 in test [4]; 1.52 in [5]; 1.31 in test [6]. The composite z-score is 0.973 in test [7], 1.68 in test [9] and -0.139 in test [10]. The z-score in [8] was 2.73 (inactive).
In the case of `COCC1=C2[C@@H](CCc3ccccc3)OB(O)C[C@@H]2[C@@H]2C(=O)N(Cc3ccccc3)C(=O)[C@@H]2C1`, the composite z-score in [1] is -0.505; in test [2], -0.138; in test [3], -0.0419; in [4] it was 0.135; in test [5], -0.0585; in test [6] it was 0.0327. Also, the composite z-score in test [7] is -0.0593; in test [9], -0.492; in test [10], -0.201. Also, the z-score in test [8] was -3.66 (inactive).
Take `COCCCNC(=O)[C@@]1(C)c2ccccc2C(=O)N(Cc2cc(C(F)(F)F)cc(C(F)(F)F)c2)[C@H]1c1ccc(CO)cc1`: the composite z-score was 0.472 in test [1]; -1.39 in test [2]; -0.103 in [3]; -0.635 in test [4]; -0.664 in test [5]; 1.59 in [6]. Also, the composite z-score in test [7] was 0.738; in [9] it was -0.0412; in test [10], -0.134. Also, the z-score in [8] is -1.29 (inactive).
Consider `CCCCC(O)C1C=CC2C(=O)N(C3CCCCC3)C(=O)C2N1Nc1ccc(OC)cc1` (stereo not given), for which the composite z-score in test [1] was -0.362; in test [2], 0.139; in test [3] it was -0.0056; in [4] it was 0.441; in test [5] it was 1.45; in test [6], 1.29. For the same molecule, the composite z-score in test [7] amounted to 1.13; in test [9] it was 0.583; in [10], 0.107. Moreover, in test [8], the z-score was 0.405 (inactive).
Turning to `CCC[C@@H]1C=C(C(=O)O)[C@H](c2ccc(C)cc2)N1S(=O)(=O)c1ccc(C)cc1`, the composite z-score in [1] is -0.0973; in [2] it was 0.0641; in [3], 0.0485; in [4], 0.854; in [5] it was 1.35; in test [6], 1.79. Also, the composite z-score in [7] came to 1.26; in [9], 0.648; in test [10] it was 0.099. Besides, in [8], the z-score was -1.09 (inactive).
`COC(=O)[C@@]1(Cc2ccc(OC)cc2)[C@H]2c3cc(C(=O)N4CCCC4)n(Cc4ccccn4)c3C[C@H]2CN1C(=O)c1ccccc1`: the composite z-score in test [1] is 0.381; in test [2], 0.765; in test [3] it was 0.396; in test [4], 1.11; in test [5], 1.66; in test [6] it was 2.1. The composite z-score in [7] came out at 1.4; in test [9] it was 1.01; in [10], 0.501. Further, in test [8], the z-score is 2.78 (inactive).
As to `COCCOC(=O)N1C(=O)[C@@]2(c3cc(C#CC4=CCCCC4)ccc31)[C@H](C(=O)N1CCc3cc(OC)c(OC)cc3C1)[C@H]1C(=O)O[C@H](c3ccccc3)[C@H](c3ccccc3)N1[C@@H]2c1ccccc1OCCO`, the composite z-score in test [1] is 0.243; in test [2] it was 0.0781; in test [3] it was -0.0867; in [4] it was -0.205; in test [5], 0.138; in [6], -0.442. Further, the figures for the composite z-score in [7], in test [9] and in [10] were 1.06, 0.186 and -0.0645, respectively. The z-score in [8] was 0.801 (inactive).
Take `C=CCC(OC(C)=O)[C@@H]1[C@@H](N(Cc2ccc(-c3ccccc3)cc2)C(=O)Cc2ccc(OC)cc2)c2cc(OCCCO)ccc2N1C(=O)c1ccc2ccccc2n1` (stereo not given in full): the composite z-score in [1] was 0.0604; in [2], -0.11; in test [3], -0.0074; in [4], -0.0502; in test [5], 0.0378; in test [6], -0.111. The composite z-score is -0.271 in test [7], 0.411 in test [9] and -0.0994 in [10]. In addition, the z-score in test [8] is -0.83 (inactive).
On to `CCOC(=O)C1=C[C@@H](C(C)C)N(S(=O)(=O)c2ccc(C)cc2)[C@H]1c1ccc(C(C)C)cc1`, for which the composite z-score in [1] is -0.462; in test [2], 0.352; in test [3] it was -0.0647; in test [4] it was 0.543; in test [5], 1.52; in test [6] it was 0.609. Besides, the composite z-score in test [7] was 0.683; in [9] it was 0.937; in [10], -0.0754. Besides, the z-score in [8] is -1.89 (inactive).
Turning to `O=C1C[C@@](C(=O)NC2CC2)(c2ccc([N+](=O)[O-])cc2)[C@@H](c2ccc(CO)cc2)N1CC12CC3CC(CC(C3)C1)C2`, the composite z-score in [1] was -0.0569; in test [2], -0.121; in [3], -0.0111; in test [4], 0.214; in test [5] it was 1.4; in test [6], 0.707. Moreover, the composite z-score in test [7] is 0.745; in test [9], 0.424; in test [10], -0.136. Further, the z-score in [8] is -0.962 (inactive).
In the case of `C=CCNC(=O)[C@@H]1[C@H]2C(=O)O[C@H](c3ccccc3)[C@H](c3ccccc3)N2[C@H](c2ccc(O)cc2)[C@@]12C(=O)N(C(=O)OCCOC)c1ccccc12`, the composite z-score in [1] was -0.0042; in test [2], 1.11; in [3], -0.0434; in test [4], 0.558; in test [5] it was 0.369; in test [6], 1.51. The composite z-score in [7] was 1.23; in test [9], 0.376; in [10] it was -0.0994. For the same molecule, the z-score in test [8] was 0.993 (inactive).
In the case of `COCCOC(=O)N1C(=O)[C@@]2(c3cc(C#CCC(C(=O)OC)C(=O)OC)ccc31)[C@H](C(=O)N1CCCCCCC1)[C@H]1C(=O)O[C@H](c3ccccc3)[C@H](c3ccccc3)N1[C@@H]2c1ccc(OCCO)cc1`, the composite z-score came to 3.71 in test [1]; 1.81 in [2]; 0.755 in test [3]; 0.833 in [4]; 1.32 in test [5]; 2.11 in test [6]. For the same molecule, the composite z-score in test [7] stood at 1.36; in test [9], 3.4; in test [10] it was 2.72. For the same molecule, the z-score in test [8] was 0.109 (inactive).
As to `C=C(COC)C(=O)CC[C@H](OC(C)=O)c1cccc(OCCO)c1`, the composite z-score in test [1] is -0.0206; in [2], 1.66; in [3] it was -0.0767; in test [4] it was 0.553; in [5], -0.844; in test [6], -0.13. Besides, the values for the composite z-score in test [7], in test [9] and in test [10] were -0.208, -0.392 and -0.291, respectively. For the same molecule, in test [8], the z-score was 0.39 (inactive).
As to `COCCOC(=O)N1C(=O)[C@@]2(c3cc(C#CCNC(N)=O)ccc31)[C@H](c1ccc(O)cc1)N1[C@H](c3ccccc3)[C@H](c3ccccc3)OC(=O)[C@H]1[C@@H]2C(=O)Nc1nc2ccccc2s1`, the composite z-score was 0.764 in [1]; 0.172 in test [2]; -0.0736 in [3]; 0.826 in [4]; 1.27 in test [5]; 0.787 in test [6]. For the same molecule, the results for the composite z-score in [7], in test [9] and in test [10] were 0.297, 0.522 and -0.0994, respectively. In addition, in test [8], the z-score was -0.0332 (inactive).
